Measured values from PubChem BioAssay AID763 (NMMLSC, 2007).
The source made the active and inactive calls. How the calls were made is not given here.

Each molecule was assayed against fMet-Leu-Phe receptor (Homo sapiens) (UniProt P21462) (assay: FPR1 fluorescent ligand binding inhibitors, SAR follow-up, selectivity assay for FPRL1 ligand SAR project, cell-based, single concentration (AID 763)). Details: FPR1-expressing cells, active compounds read high; at 5.4 µM unless noted.
Sequence of fMet-Leu-Phe receptor (Homo sapiens) (P21462 whole entry, looked up): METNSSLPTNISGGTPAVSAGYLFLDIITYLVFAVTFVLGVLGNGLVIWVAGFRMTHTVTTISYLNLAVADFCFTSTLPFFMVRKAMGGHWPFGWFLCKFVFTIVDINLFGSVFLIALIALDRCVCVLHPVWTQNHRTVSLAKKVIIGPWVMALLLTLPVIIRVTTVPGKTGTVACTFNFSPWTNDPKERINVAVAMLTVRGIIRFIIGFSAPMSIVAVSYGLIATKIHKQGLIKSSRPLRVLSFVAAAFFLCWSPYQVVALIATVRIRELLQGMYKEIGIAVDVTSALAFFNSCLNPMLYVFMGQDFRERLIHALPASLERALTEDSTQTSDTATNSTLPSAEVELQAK

inhibition, inactive:
O=C(c1cccc(F)c1)N1CCN(c2nc(-c3cccs3)cc(C(F)(F)F)n2)CC1 1.1% [at 5.1 µM]
COc1ccccc1-c1cc(C(F)(F)F)nc(N2CCN(Cc3ccccc3)CC2)n1 1.1% [at 5.2 µM]
FC(F)(F)c1cc(-c2cccs2)nc(N2CCN(Cc3ccccc3)CC2)n1 0.4% [at 5.5 µM]
CCCC(=O)Nc1cccc(-c2cn3cccnc3n2)c1 -1.6% [at 7.9 µM]
COc1cccc(-c2cc(C(F)(F)F)nc(N3CCN(Cc4ccccc4)CC3)n2)c1 -16.6% [at 5.2 µM]
CCC(CC)C(=O)Nc1cc(-c2cn3cccnc3n2)ccc1OC -5.9% [at 6.6 µM]
COc1ccc(-c2cn3cccnc3n2)cc1NC(=O)C(C)Oc1ccccc1 (stereo not given) 3.7% [at 5.7 µM]
FC(F)(F)c1cc(-c2cccs2)nc(N2CCN(C(c3ccccc3)c3ccccc3)CC2)n1 -2.4% [at 4.6 µM]
CCC(=O)Nc1cccc(-c2nc3ncccn3c2C)c1 5.6% [at 7.9 µM]
O=C(O)CCCC(=O)N1CCN(c2nc(-c3ccccc3Cl)c3cc(Br)ccc3n2)CC1 1.9% [at 4.3 µM]
COc1ccccc1-c1cc(C(F)(F)F)nc(N2CCN(c3ccc(F)cc3)CC2)n1 -2.5% [at 5.1 µM]
CCOC(=O)N1CCN(c2nc(-c3ccc(OC)cc3)cc(C(F)(F)F)n2)CC1 -5.3%
Clc1ccc2nc(N3CCN(c4ccccc4)CC3)nc(-c3ccccc3)c2c1 1.7% [at 5.5 µM]
O=C(c1ccc(Cl)cc1)N1CCN(c2nc(-c3ccccc3)c3ccccc3n2)CC1 -1.9% [at 5.2 µM]
COc1ccc(-c2cn3cccnc3n2)cc1NC(=O)c1ccccc1F 2.4% [at 6.1 µM]
COc1cc(OC)cc(C(=O)Nc2cc(-c3cn4cccnc4n3)ccc2OC)c1 4.4% [at 5.5 µM]
O=C1CC(c2ccco2)Cc2nc(N3CCN(Cc4ccccc4)CC3)ncc21 (stereo not given) 5.5% [at 5.7 µM]
COc1ccc(CC(=O)Nc2cc(-c3cn4cccnc4n3)ccc2OC)cc1 -1.7% [at 5.7 µM]
O=C(O)C1CC=CCC1C(=O)N1CCN(c2nc(-c3ccccc3Cl)c3cc(Br)ccc3n2)CC1 (stereo not given) 5.3% [at 4 µM]
CCOCC(=O)Nc1cc(-c2cn3cccnc3n2)ccc1OC 2.3% [at 6.8 µM]
